# Hits are enriched below; roughly 1.3% of the tested compounds scored in any of these assays.
# MEX-5 binding = MEX-5 zinc finger RNA-binding disruptors – biochemical, C. elegans, fluorescence polarization, MLPCN library, primary screen; Zinc finger protein mex-5 (Caenorhabditis elegans), Q9XUB2; MEX-5/FITC-TCR2 RNA binding; active compounds read low; activity score (negative = inhibition of binding), % at 10 µM; 300,000 tested, 0.38% active; AID 1832, 2009;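 active = inhibition past about -25% in most replicates, and total fluorescence under double the plate's negative control median, limit read from the data; inconclusive = replicates evenly split on the limit, or fluorescence at least double controls; inactive = too little inhibition in most replicates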;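 also: 0% = DMSO and -100% = 5 µM competing unlabeled TCR2 RNA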
# EBV gp42 block = Epstein-Barr virus gp42 inhibitors, primary screen, biochemical, uHTS, fluorescence polarization; 220,000 tested, 0.42% active; AID 1085, 2008; inhibition, % (tested at 21.74 µM); Fluorescence polarization binding assay, mP read-out; in the data active = inhibition above about 50%
# GLD-1 TGE inh = GLD-1/TGE RNA complex disruptors, primary screen, biochemical, fluorescence polarization. Female germline-specific tumor suppressor gld-1 (Caenorhabditis elegans), Q17339. inhibition, % at 5.96 µM. purified GLD-1 + fluorescein TGE RNA. 320,000 tested, 0.44% active. AID 2280, 2010;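 active = percent inhibition above a per-plate cutoff, the plate mean of test compounds plus 3 SD, cut at about 30% in these data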;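 also: 0% = DMSO wells with GLD-1 and probe and 100% = wells lacking GLD-1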
# MCL1 BIM primary = inhibitors of MCL1 binding to BIM-BH3, primary screen, biochemical, fluorescence polarization; inhibition, % at 10.9 µM; GST-MCL1 / FITC-Bim-BH3 fluorescence polarization; 320,000 tested, 0.68% active; Induced myeloid leukemia cell differentiation protein Mcl-1 (Homo sapiens), Q07820;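 active = inhibition above the mean inhibition of all tested compounds plus 3 SD, set per campaign, cut at about 40% in these data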;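 also: 0% = DMSO wells and 100% = unlabeled Bim-BH3 peptide control; higher means more loss of mP so more displacement of Bim peptide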
# Target sequence (Q07820 whole entry, looked up): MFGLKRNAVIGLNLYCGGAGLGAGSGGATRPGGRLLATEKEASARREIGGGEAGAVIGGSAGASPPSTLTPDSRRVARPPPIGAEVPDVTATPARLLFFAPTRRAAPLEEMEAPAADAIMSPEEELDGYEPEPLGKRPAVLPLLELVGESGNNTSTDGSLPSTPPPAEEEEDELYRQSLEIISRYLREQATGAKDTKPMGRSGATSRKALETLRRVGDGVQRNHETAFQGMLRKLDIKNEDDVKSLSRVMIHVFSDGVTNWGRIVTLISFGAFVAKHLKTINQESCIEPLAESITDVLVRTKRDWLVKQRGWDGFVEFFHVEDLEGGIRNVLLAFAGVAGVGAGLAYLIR
# Bcl-xL primary = inhibitors of human Bcl-xL, primary screen, biochemical, fluorescence polarization, HTS; Bcl-2-like protein 1 (Homo sapiens), Q07817; 320,000 tested, 0.7% active; inhibition, % at 10.9 µM; GST-Bcl-xL / FITC-Bim BH3 peptide fluorescence polarization;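 active = inhibition above the mean of all tested compounds plus 3 SD, cutoff set per campaign, cut at about 30% in these data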;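 also: 0% = DMSO wells and 100% = unlabeled Bim-BH3 peptide competitor; inhibitors lower millipolarization by displacing the labeled peptide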
# Target sequence (Q07817 whole entry, looked up): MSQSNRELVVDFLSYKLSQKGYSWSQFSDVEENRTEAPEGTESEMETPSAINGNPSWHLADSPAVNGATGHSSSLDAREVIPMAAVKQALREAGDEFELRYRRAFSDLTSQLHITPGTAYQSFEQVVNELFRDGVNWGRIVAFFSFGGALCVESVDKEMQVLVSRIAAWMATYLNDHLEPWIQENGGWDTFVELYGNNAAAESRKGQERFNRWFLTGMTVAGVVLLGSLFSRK
# BCLXL inh confirm = Bcl-xL inhibitors blocking Bim BH3 binding, confirmation, counter-screen for MCL1 inhibitor project, biochemical, fluorescence polarization. shares compounds with MCL1 BIM primary. GST-Bcl-xL / FITC-Bim BH3 peptide FP binding. inhibition, % at 10.9 µM. 1,700 tested, 54% active;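 active = inhibition above a cutoff equal to the mean inhibition of all tested compounds plus 3 SD, cut at about 30% in these data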;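 also: 0% = DMSO wells and 100% = unlabeled Bim BH3 control peptide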
# MCL1 inh confirm = inhibitors of MCL1 binding to BIM-BH3, confirmation, biochemical, fluorescence polarization, triplicate | 1,700 tested, 61% active | shares compounds with MCL1 BIM primary | GST-MCL1 / FITC-Bim-BH3 fluorescence polarization | inhibition, % at 10.9 µM;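 active = inhibition above the average of all tested compounds plus 3 SD, cut at about 40% in these data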;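 also: 0% = DMSO wells and 100% = unlabeled Bim-BH3 control peptide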
# * marks the source's active call; other numbers are inactive results; ? = inconclusive; . = no result given; + = active, no number.
SMILES,MEX-5 binding,EBV gp42 block,GLD-1 TGE inh,MCL1 BIM primary,Bcl-xL primary,BCLXL inh confirm,MCL1 inh confirm
CC1CC=C2C(C#N)=C(N)C(C#N)(C#N)C(c3cccs3)C2C1 (centres undefined),-31*,52*,70*,96*,92*,52*,68*
Cc1ccc(-c2nc(-c3ccncc3)no2)cc1Cl,0,.,-3,3,1,.,.
c1ccc(-c2ccccc2-n2cnnn2)cc1,-1,1,-1,2,5,.,.
CSc1nc(=O)n2cc(C)ccc2n1,-1,-5,-1,-11,0,.,.
CN(C)CCn1nnnc1SCC1=C(C(=O)O)N2C(=O)[C@@H](NC(=O)Cc3csc(N)n3)[C@H]2SC1,.,.,19,51*,37*,28,36
COc1cc(CN2CCCCC2C(=O)Nc2ccc(Oc3ccccc3)nc2)ccc1O (centres undefined),2,.,3,9,1,.,.
CCCc1cc(=O)oc2c3c(c(Cl)cc12)OCN(CCCO)C3,-2,.,48*,89*,76*,55*,82*
COc1cc(C)c(C)cc1S(=O)(=O)NC1CC(C)(C)NC(C)(C)C1,1,.,7,-1,-1,.,.
CN(C)Cc1c(O)ccc2c(=O)c(-c3ccc(Cl)cc3)coc12,-2,.,3,3,7,.,.
COc1ccc(NC(=O)CSc2nnc(C)c3ccccc23)cc1,-10,.,-32,8,9,.,.
CCN1C(=O)C(CC(=O)Nc2ccc(Br)cc2)N(CCCc2ccccc2)C1=S (centres undefined),0,6,8,0,-2,.,.
CC(=O)Nc1ccc2cc3ccc(NC(C)=O)cc3nc2c1,-36*,105*,-3,63*,60*,156*,195*
O=C(CSc1nc(=O)n(CCCN2CCOCC2)c2c1CCC2)Nc1ccc([N+](=O)[O-])cc1,2,.,11,-1,-4,.,.
CCn1c2ccccc2n2c(=O)c(=O)n(CC(=O)Nc3ccc(C(C)C)cc3)nc12,3,13,2,-7,-2,.,.
CSc1nc2sc3c(c2c(=O)[nH]1)CCCC3,0,-20,1,-5,-2,.,.
COc1ccc(NC(=O)CCOc2ccccc2C)cc1S(=O)(=O)N1CCCCC1,0,.,11,-5,-7,.,.
O=C(NNC(=O)c1ccccc1F)c1cccc(-n2cccc2)c1,-3,.,-1,65*,7,23,92*
O=C(N/N=C\c1cc([N+](=O)[O-])ccc1N1CCOCC1)c1ccccn1,-7,-11,2,-1,7,.,.
COc1[nH]c(/N=C/c2ccccc2)c(C#N)c1C#N,-59*,39,159*,194*,160*,50*,40*
COc1ccc(OC)c(NC(=O)COC(=O)c2cc3c(s2)CCC3)c1,1,15,8,57*,6,11,43*
NC1=NC(=O)/C(=C\c2ccco2)S1,-17,6,12,84*,55*,44*,64*
O=C(COC(=O)c1ccc2ncsc2c1)Nc1cc([N+](=O)[O-])ccc1Cl,.,.,-3,42*,-8,-6,-18
O=C(C1=C(O)C(=O)N(c2ncccn2)C1c1cccc(Cl)c1)c1ccco1 (centres undefined),-2,3,7,2,9,.,.
CCn1nc(C)c(/C=C2\CCCC3=C2OC(N)=C(C#N)C3c2c(C)nn(CC)c2C)c1C (centres undefined),?,39,53*,72*,76*,70*,85*
O=C(O)c1nn(Cc2csc(-c3ccccc3)n2)c(=O)c2ccccc12,-4,.,-6,2,5,.,.
SMILES,MEX-5 binding,EBV gp42 block,GLD-1 TGE inh,MCL1 BIM primary,Bcl-xL primary,BCLXL inh confirm,MCL1 inh confirm
COc1ccc(S(=O)(=O)N2CCOC2CNC(=O)C(=O)NCc2ccccn2)cc1C (centres undefined),3,.,5,8,7,.,.
O=C(NC(=S)Nc1cccc(O)c1)C1CCCCC1,.,.,6,.,.,.,.
Cc1nn(C)c(C)c1N1C(=O)c2cccc3c(N)ccc(c23)C1=O,.,169*,+,+,+,+,+
COc1ccc(CN2C(=O)Cc3c2nc(N)c2c(N)nc(N4CCCCC4)c(C#N)c32)cc1,-3,21,16,66*,45*,6,-4
O=C(NN=Cc1ccc(O)cc1)c1ccccc1NS(=O)(=O)c1cccs1,.,.,14,.,.,.,.
COc1ccccc1C(CC(=O)Nc1ccc(C)c(C)c1)c1ccc(OC(C)C)cc1 (centres undefined),2,-7,12,0,6,.,.
Cc1ccc[n+](CC(=O)c2ccc(Br)cc2)c1,-1,.,.,.,.,.,.
O=C1C(=Cc2ccc(Br)o2)C(=O)c2ccccc21,.,65*,6,92*,47*,43*,64*
CCNc1cc(O)ccc1C,.,.,137*,164*,138*,73*,85*
COCCn1c(C)c(C)c(S(=O)(=O)c2ccccc2)c1N,2,.,29,72*,68*,44*,62*
COc1ccccc1N1C(=O)c2cccc3c(N(C)CCO)ccc(c23)C1=O,4,.,172*,+,183*,128*,152*
CN(CC(=O)Nc1ccccc1Cl)CC(=O)Nc1ccccc1[N+](=O)[O-],-1,-18,-2,5,-1,.,.
CN=C1S/C(=C/c2cn(CC(=O)OC)c3ccccc23)C(=O)N1C,3,-19,-14,-6,-4,.,.
COc1cc(C2C(C#N)=C(N)OC3=C2C(=O)CC(C)(C)C3)c([N+](=O)[O-])cc1OC (centres undefined),-54*,86*,154*,+,+,64*,82*
CC(=O)c1c2c3c(cccc3n(C)c1=O)C(=O)c1ccccc1-2,-12,.,67*,96*,85*,129*,152*
O=C(CSc1nc(-c2cccs2)cc(C(F)(F)F)n1)Nc1cc(OCC(F)(F)C(F)F)cc([N+](=O)[O-])c1,-2,-33,-1,-13,-2,.,.
COc1ccc(OS(=O)(=O)c2c(C)noc2C)cc1,3,-6,5,0,0,.,.
CCCCCCn1nc(C(=O)N(CCOC)c2c(N)n(CCCC)c(=O)[nH]c2=O)c2ccccc2c1=O,0,.,17,-32,-5,.,.
CCCCC1=CC2=CC(=O)C(C)(OC(=O)CC)C(=O)C2=CN1c1ccc(OC)cc1 (centres undefined),-3,-6,12,4,10,.,.
